# Measurements reported in PubChem BioAssay AID493072 (Broad Institute, 2011).
# Measured potencies and affinities stand elsewhere. Calls of active or inactive are those of the source.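 The calls were made as follows: active = signal drops and a fitted half-effect dose is at or below ten times that sample's top valid dose; inconclusive = flat fit with a moderate drop, or a poor fit; inactive = the rest.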
# Assay: inhibitors of AI-2 quorum sensing in V. harveyi, dose response, LuxS, LuxPQ, dry powder, set 2 (AID 493072)
smiles,measurement,value
CCc1ccc(C(=O)Nc2ccc(Br)cn2)cc1,outcome,inactive
